# Results: PubChem BioAssay (NCI)
# About 79,000 compounds went through this panel and 15% of them were active in at least one assay; those are over-represented in the sample as a whole. Values without a mark were called inactive. The source made the active and inactive calls. Cut-off read from the data, not from the text of the source: active = growth inhibition above about 70%; inactive = the rest.
# What was measured:
# [1] = NCI Yeast Anticancer Drug Screen. Data for the rad50 strain (AID 155);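 note: 0% = growth of vehicle-only cultures of the same strain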; settings: S. cerevisiae rad50 strain growth inhibition, stronger effect = higher value
# In short: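 Yeast carrying a defined DNA repair defect were exposed to test compounds, and growth was compared with vehicle-treated controls to give percent inhibition.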
# [2] = NCI Yeast Anticancer Drug Screen. Data for the mec2-1 strain (AID 157); settings: S. cerevisiae mec2-1 strain, stronger effect = higher value
# In short: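 Readout is yeast growth inhibition, normalised to vehicle-treated controls, in the mec2-1 strain exposed to compound.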
# [3] = NCI Yeast Anticancer Drug Screen. Data for the sgs1 mgt1 strain (AID 161);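 note: 0% = growth of cultures given vehicle only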; settings: S. cerevisiae sgs1 mgt1 strain, stronger effect = higher value
# In short: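 This yeast growth screen uses a strain with defined DNA-repair lesions; compound-treated growth is compared with vehicle-treated growth.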
# [4] = NCI Yeast Anticancer Drug Screen. Data for the cln2 rad14 strain (AID 165);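 note: 0% = growth equal to vehicle treated cultures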; settings: S. cerevisiae cln2 rad14 strain, stronger effect = higher value
# In short: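 Relative to vehicle controls, growth inhibition of compound-treated cln2 rad14 yeast was recorded.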
# [5] = NCI Yeast Anticancer Drug Screen. Data for the bub3 strain (AID 167); settings: S. cerevisiae bub3 mutant strain, stronger effect = higher value
# In short: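 Compounds were applied to a genetically altered yeast strain carrying a cell-cycle control defect. Growth inhibition was scored against vehicle-treated controls.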
# [6] = NCI Yeast Anticancer Drug Screen. Data for the mlh1 rad18 strain (AID 175); settings: S. cerevisiae mlh1 rad18 strain growth inhibition, stronger effect = higher value
# In short: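 Test agents were incubated with a yeast strain of defined genotype (DNA damage repair defect). Inhibition of growth was derived by comparison with vehicle-exposed cultures.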
# [7] = at 5.0 µM (retest, dose inferred, filed as 0.5)
# [8] = at 50.0 µM (retest, dose inferred, filed as 5.0)
SMILES,"growth inhibition [1, 7] [%]","growth inhibition [1, 8]",growth inhibition ([1]; at 50.0 µM),"growth inhibition [2, 7]","growth inhibition [2, 8]",growth inhibition ([2]; at 50.0 µM),"growth inhibition [3, 7] [%]","growth inhibition [3, 8]",growth inhibition ([3]; at 50.0 µM),"growth inhibition [4, 7] [%]","growth inhibition [4, 8]",growth inhibition ([4]; at 50.0 µM),"growth inhibition [5, 7] [%]","growth inhibition [5, 8]",growth inhibition ([5]; at 50.0 µM),"growth inhibition [6, 7]","growth inhibition [6, 8]",growth inhibition ([6]; at 50.0 µM)
O=C(Nc1nc2c(ncn2C2CC(OC(=O)c3ccccc3)C(COC(=O)c3ccccc3)O2)c(=O)[nH]1)c1ccccc1 (configuration not stated),3,5%,55.5%,8%,12%,38.5%,-16,33%,69.6%,6,18%,66.4%,7,10%,57.6%,9%,12%,60%
CC(C)OC(=O)C1C=CCc2c(O)ccc(O)c21 (configuration not stated),8,25%,21.2%,15%,24%,11.8%,12,44%,61%,7,22%,65.9%,4,24%,52%,11%,35%,86.2% (active)
C/C=C\C(/C=C/C)(C(=O)OCCN(C)C)C(/C=C\C)(/C=C/C)C(=O)OCCN(C)C (configuration not stated),5,97% (active),98% (active),2%,97% (active),96.8% (active),5,96% (active),95.8% (active),2,97% (active),96.5% (active),2,95% (active),95.4% (active),3%,97% (active),97% (active)
O=C(Nc1ccccc1)OCCN=C1c2ccccc2CCc2ccccc21,4,95% (active),66.1%,-35%,96% (active),76.2% (active),-27,95% (active),81.7% (active),-30,94% (active),84% (active),-30,96% (active),83.9% (active),-22%,95% (active),88.8% (active)
O=C1OC(C2OC(=O)C(=O)C2C(=O)c2ccc([N+](=O)[O-])cc2)C(C(=O)c2ccc([N+](=O)[O-])cc2)C1=O (configuration not stated),5,57%,91.6% (active),14%,44%,59.1%,10,86% (active),91.5% (active),11,22%,64.2%,5,39%,56.6%,6%,53%,96.5% (active)
O=C(O)C(CCc1cccc2ccccc12)c1ccccc1 (configuration not stated),13,97% (active),99.6% (active),2%,95% (active),99.2% (active),5,98% (active),99.5% (active),-4,96% (active),99.3% (active),3,73% (active),99% (active),5%,98% (active),99.4% (active)
CCN(CC)C(=S)N/N=C/c1cc(OC)ccc1O,-15,65%,69.9%,-43%,93% (active),73.2% (active),-33,95% (active),62.4%,-6,62%,53.5%,-38,84% (active),61.5%,-30%,78% (active),26.6%
CC(=O)OC[C@@]1(C)[C@@H]2CC[C@]3(C)[C@H](C(=O)C=C4[C@@H]5CC(C)(C)CC[C@]5(C(=O)O)CC[C@]43C)[C@@]2(C)CC[C@@H]1OC(C)=O,23,84% (active),43.1%,23%,88% (active),94.2% (active),28,88% (active),92.8% (active),39,93% (active),95.7% (active),9,91% (active),92.7% (active),29%,88% (active),95.6% (active)
Nc1nnc(Cc2ccc(Br)cc2)o1,-8,0%,21.3%,1%,-6%,13.9%,-3,12%,24.3%,10,-2%,71.5% (active),4,6%,-13.8%,-12%,4%,58.3%
Clc1nc(Cl)nc(N2CCCc3ccccc32)n1,-24,78% (active),69.1%,-10%,78% (active),70.9% (active),-19,67%,85.9% (active),22,56%,74.7% (active),-10,91% (active),79% (active),2%,82% (active),74.3% (active)
CC(C)C1=CC23CCC4C(C)(C(=O)O)CCCC4(C)C2CC1c1c(O)ccc(O)c13 (configuration not stated),30,98% (active),99.3% (active),75% (active),100% (active),99.3% (active),51,99% (active),99.3% (active),28,98% (active),99.2% (active),31,99% (active),99.2% (active),81% (active),99% (active),99% (active)
Clc1nc(Cl)c(Cc2ccccc2)c(Cl)n1,43,97% (active),91% (active),50%,99% (active),93.4% (active),38,100% (active),90.7% (active),34,94% (active),89.2% (active),49,99% (active),87.2% (active),78% (active),97% (active),88.5% (active)
O=C(CC(=O)c1ccccc1)CC(O)(c1ccccc1)c1ccccc1,30,90% (active),84.9% (active),32%,94% (active),89.1% (active),26,89% (active),89.7% (active),27,72% (active),87.6% (active),42,94% (active),87.9% (active),42%,88% (active),86.5% (active)
C=C(C)COc1ccccc1C(OCC)OCC,1,21%,49.9%,7%,19%,14.9%,3,28%,29.1%,-1,27%,13.7%,0,20%,31.6%,0%,39%,78.5% (active)
Oc1cc(Br)ccc1/C=N/Nc1ccccn1,-8,46%,-38.4%,-11%,60%,-13.6%,-19,6%,15.6%,-1,53%,-21.8%,0,46%,-3.4%,-10%,27%,1.05%
NC1=NCN(C2OC(COCc3ccccc3)C(OCc3ccccc3)C2OCc2ccccc2)C(=O)N1 (configuration not stated),5,57%,66.5%,8%,28%,45.6%,5,59%,99.4% (active),-7,58%,80.2% (active),-1,56%,98% (active),1%,86% (active),99% (active)
CN1C(=O)c2cccc3cc([N+](=O)[O-])cc(c23)C1=O,6,80% (active),82.7% (active),-16%,76% (active),29.1%,6,69%,85.8% (active),17,80% (active),56.6%,3,88% (active),64%,15%,53%,56.6%
S=C(Nc1ccc(Cl)c(Cl)c1)SC1CCCCC1,17,96% (active),47.2%,11%,97% (active),64.2%,11,98% (active),87.1% (active),-1,95% (active),87.5% (active),17,96% (active),83.3% (active),20%,96% (active),90% (active)
CC1=C(C(=O)Nc2cccc(Cl)c2)C(c2ccccc2F)C(C(=O)Nc2cccc(Cl)c2)=C(C)N1,44,44%,71.3% (active),49%,49%,81.8% (active),37,37%,86.2% (active),36,36%,85.1% (active),56,56%,86.8% (active),62%,62%,87.7% (active)
